TMEM16A inh: TMEM16A chloride channel inhibitors, primary screen, cell-based, HTS | HEK293 TMEM16A/YFP iodide influx fluorescence, ionomycin | normalized B-score (activity score, 25-100; higher = stronger inhibition) at 10 µM | 1.2% of 310,000 active;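 active means ratio plate-corrected score three or more library SD toward inhibition, starting fluorescence score within five deviations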;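 further: score derived from kinetic fluorescence span divided by baseline fluorescence per well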
TMEM16A act: TMEM16A chloride channel activators or potentiators, primary screen, cell-based, HTS; Anoctamin-1 (Mus musculus), Q8BHY3; HEK293 TMEM16A/YFP-H148Q/I152L, iodide quench fluorescence; stronger effect = lower value; B-score at 10 µM; 0.3% of 340,000 active; AID 623877, 2012;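 active means fluorescence-ratio B-score plate-corrected deviation score at least 3 library SD below zero, with starting fluorescence score within 5 deviations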;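 further: channel opened by trigger with iodide after compound preincubation; score built on the fluorescence ratio of max minus min over baseline; more negative score means more quench and so TMEM16A activation or potentiation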
MEKK3 PB1 HTS: modulators of MEKK3-MEK5 PB1 binding, primary screen, biochemical, wildtype MEKK3, multiplex bead flow cytometry, Alexa488-MEK5; bead-based flow cytometry, Alexa488-MEK5 binding to MEKK3; actives lie on both sides; 0 = blocked by unlabeled MEK5, 100 = vehicle; binding response (% of control), % at 10 µM; 1.4% of 290,000 active;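 active means binding response more than 3 SD above or below the average of its plate-row segment, actives on both sides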;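 further: Alexa488 bead fluorescence after subtracting the streptavidin-only scavenger bead signal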
MEKK2 mut-MEK5: MEK5 binding signal on mutant MEKK2 PB1, primary screen, biochemical, multiplex bead flow cytometry, Alexa488-MEK5. AID 1530, 2009. Alexa488-MEK5 binding to MEKK2 mutant. percent response, % at 10 µM. 0.35% of 290,000 active; in the data active means percent response above about 24%, passing the limit was not always enough
NTR1 ag: agonists of human NTR1, primary screen, imaging, U2OS cells, beta-arrestin-GFP, high content; Neurotensin receptor type 1 (Homo sapiens), P30989; NTR1-U2OS beta-arrestin-GFP spot imaging, agonist mode; activation, % at 20 µM; 0.17% of 330,000 active; AID 493036, 2011;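 active means activation at or above 40% of the spot to cytoplasm intensity ratio, with at least 20 cells analyzed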
MEKK2wt PB1 HTS: modulators of MEK5 binding to wildtype MEKK2, primary screen, biochemical, multiplex bead flow cytometry, Alexa488-MEK5 | Alexa488-MEK5 binding to MEKK2 WT; actives lie on both sides | binding response (% of control), % at 10 µM | 1.1% of 290,000 active | AID 1531, 2009 | Mitogen-activated protein kinase kinase kinase 2 (Homo sapiens), Q9Y2U5; in the data active means binding response below about 67% or above about 130%
MEKK2wt confirm: modulators of MEK5 binding to wildtype MEKK2, confirmation, biochemical, single concentration, multiplex bead flow cytometry. AID 1892, 2009. binding response (% of control), % at 10 µM. Alexa488-MEK5 binding to MEKK2 WT; actives lie on both sides. 2.4% of 5,900 active. shares compounds with MEKK3 PB1 HTS; in the data active means binding response below about 16% or above about 210%; inactive means in between
MEKK2mut confirm: mutant MEKK2 PB1-MEK5 binding signal retest – biochemical, single concentration, multiplex bead flow cytometry, confirmation; 2% of 5,900 active; Alexa488-MEK5 binding to MEKK2 mutant; shares compounds with MEKK3 PB1 HTS; percent response, % at 10 µM; in the data active means percent response mostly above about 71%, no sharp cut-off; inactive means mostly below about 38%;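 further: higher means compound restores mutant binding toward wildtype level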
MEKK3 confirm: MEKK3 wild-type PB1 binding to MEK5, inhibitors, confirmation, biochemical, bead multiplex flow cytometry, single concentration, wildtype. shares compounds with MEKK3 PB1 HTS. Alexa488-MEK5 binding to MEKK3; stronger effect = lower value. binding response (% of control), % at 10 µM. 1.8% of 5,900 active. AID 1894, 2009;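 active means binding response below 72% of control, or above a set upper limit, though filed actives all read lower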
Hits are given with their value; - = inactive; . = no result given; [ ] = dose if it differs, or a comment. Hits are enriched below; roughly 3.4% of the tested compounds scored in any of these assays.

SMILES | TMEM16A inh | TMEM16A act | MEKK3 PB1 HTS | MEKK2 mut-MEK5 | NTR1 ag | MEKK2wt PB1 HTS | MEKK2wt confirm | MEKK2mut confirm | MEKK3 confirm
Clc1ccc(OCCSc2ncccn2)c(Br)c1 | - | - | - | - | - | - | . | . | .
O=C(Oc1coc(CSc2nnc(NC(=O)C3CC3)s2)cc1=O)c1c(F)cccc1F | - | - | 64[inhibitor] | - | - | - | - | - | -
CN(C)CCCN(C(=O)COc1ccc(Cl)cc1)c1nc2ccc(F)cc2s1 | - | - | - | - | - | - | . | . | .
CC(=O)Nc1cc2cc(NS(=O)(=O)c3ccc(C)cc3)ccc2oc1=O | - | - | - | - | - | - | . | . | .
COCCCn1c(=O)c2ccccc2n(Cc2ccc(C)cc2)c1=O | - | - | - | - | - | - | . | . | .
CS(=O)(=O)c1ccc2nc(NC(=O)CN3C(=O)C4CC=CCC4C3=O)sc2c1 (stereo unspecified) | - | - | 138 | - | - | - | - | - | -
CC(=O)Nc1cc(C(=O)N(C)Cc2ccco2)ccc1Sc1ccc(Cl)cc1 | - | - | 142.0 | - | - | - | - | - | -
CCOC(=O)/C(C#N)=C/C1=C(N2CCOCC2)C(C)(C)OCC1 | - | - | - | - | - | - | . | . | .
CCc1ccc(N(CC(=O)NCc2ccc3c(c2)OCO3)C(=O)c2csnn2)cc1 | - | - | - | - | - | - | . | . | .
Fc1ccc(CSc2nnc(-c3ccco3)o2)cc1 | - | - | 1.0[inhibitor] | - | - | - | - | - | -
Cc1[nH]c2ccccc2c1C(=O)C(=O)NCCC1=CCCCC1 | - | - | 135 | - | - | - | - | - | -
COC(=O)C(F)(F)Sc1c(C)[nH]c2ccccc12 | - | - | 79[inhibitor] | - | - | - | - | - | -
COc1ccc(NC(=O)CN(C)C(=O)CCC2CCCC2)cc1 | - | - | - | - | - | - | . | . | .

Bioassay records from PubChem BioAssay.
